PubChem BioAssay AID1159580 (chemical genetic matrix, 2015)
Several values for one entry are separate records, joined by “and”; a condition that tells them apart may be missing. Equal values may be shown once. The whole screen tested about 5,500 compounds, of which about 2,000 (36%) were called active. Inconclusive results (about 18%) are left out. Rule as the data show it: active = normalized growth mostly below about 0.91 (no sharp cut-off); inconclusive = no clear call, values can overlap the other calls; inactive = mostly above about 0.92. The list shows a part of the results.

Assay: chemical genetic growth profiling, strain panel (AID 1159580);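 also: tested at 20 µM; growth read once vehicle control cultures reached saturation at 30 °C; 1 = growth at the plate median or of vehicle wells; lower values mean less growth of the strain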
Details: S. cerevisiae deletion strains, growth OD

Measured: normalized growth

CC(C)(O)[C@@H]1[C@H]2OC(=O)[C@@H]1[C@]1(O)C[C@H]3O[C@]34C(=O)O[C@H]2[C@]14C
inactive: locus YAL013W, strain DEP1, hits give low values 1 | locus YAL021C, strain ccr4, hits give low values 1.01 | locus YAL026C, strain drs2, hits give low values 1.01 | locus YAL030W, strain snc1, hits give low values 1 | locus YBL061C, strain skt5, hits give low values 1 | locus YBR009C, strain hhf1, hits give low values 0.998 | locus YBR021W, strain FUR4, hits give low values 1 | locus YBR023C, strain chs3, hits give low values 1.01 | locus YBR171W, strain sec66, hits give low values 0.99 | locus YBR229C, strain ROT2, hits give low values 1 | locus YBR231C, strain swc5, hits give low values 0.991 | locus YBR279W, strain paf1, hits give low values 1.01 | locus YCL011C, strain gbp2, hits give low values 1.01 | locus YCL016C, strain dcc1, hits give low values 1.01 | locus YCL029C, strain bik1, hits give low values 1.01 | locus YCL061C, strain MRC1, hits give low values 1 | locus YCL069W, strain vba3, hits give low values 1.01 | locus YCR088W, strain abp1, hits give low values 1 | locus YDL005C, strain med2, hits give low values 0.988 | locus YDL035C, strain GPR1, hits give low values 1 | locus YDL040C, strain nat1, hits give low values 1 | locus YDL074C, strain BRE1, hits give low values 1.02 | locus YDL101C, strain DUN1, hits give low values 1.01 | locus YDL134C, strain PPH21, hits give low values 1 | locus YDL185W, strain tfp1, hits give low values 1.01 | locus YDL192W, strain arf1, hits give low values 1.02 | locus YDR001C, strain nth1, hits give low values 1.01 | locus YDR069C, strain doa4, hits give low values 1.01 | locus YDR101C, strain arx1, hits give low values 1 | locus YDR137W, strain rgp1, hits give low values 1 | locus YDR150W, strain NUM1, hits give low values 1 | locus YDR159W, strain sac3, hits give low values 0.993 | locus YDR162C, strain NBP2, hits give low values 1.01 | locus YDR195W, strain ref2 0.988 | locus YDR297W, strain sur2, hits give low values 0.993 | locus YDR318W, strain mcm21, hits give low values 1.01 | locus YDR334W, strain swr1, hits give low values 1.02 | locus YDR335W, strain msn5, hits give low values 1 | locus YDR388W, hits give low values 1.02 | locus YDR392W, strain spt3, hits give low values 0.939 | locus YDR502C, strain sam2, hits give low values 1.03 | locus YEL003W, strain gim4, hits give low values 1 | locus YEL037C, strain rad23, hits give low values 1.02 | locus YEL061C, strain CIN8 (second series), hits give low values 1.01 | locus YEL061C, strain CIN8, hits give low values 1 | locus YER015W, strain faa2, hits give low values 1.01 | locus YER016W, strain bim1, hits give low values 0.997 | locus YER110C, hits give low values 1.02 | locus YER111C, strain swi4, hits give low values 1 | locus YER155C, strain BEM2 (second series), hits give low values 1.01 | locus YER155C, strain BEM2, hits give low values 1 | locus YER167W, strain BCK2, hits give low values 1 | locus YFR010W, strain ubp6, hits give low values 1.01 | locus YGL078C, strain dbp3, hits give low values 1.01 | locus YGL086W, strain mad1, hits give low values 1.02 | locus YGL167C, strain pmr1, hits give low values 1 | locus YGL173C, strain kem1, hits give low values 1 | locus YGL227W, strain vid30, hits give low values 0.993 | locus YGL240W, strain doc1, hits give low values 1 | locus YGL248W, strain PDE1, hits give low values 1.01 | locus YGL253W, strain hxk2, hits give low values 1.01 | locus YGR078C, strain PAC10, hits give low values 1 | locus YGR135W, strain pre9, hits give low values 1 | locus YGR252W, strain gcn5, hits give low values 0.994 | locus YHR013C, strain ard1, hits give low values 0.988 | locus YHR027C, strain rpn1, hits give low values 1.01 | locus YHR030C, strain SLT2, hits give low values 1.01 and 1.03 | locus YHR079C, strain IRE1 (second series), hits give low values 1.01 | locus YHR079C, strain IRE1, hits give low values 1.03 | locus YHR094C, strain hxt1, hits give low values 1.01 | locus YHR129C, strain ARP1, hits give low values 1 | locus YHR142W, strain chs7, hits give low values 1.01 | locus YHR200W, strain rpn10, hits give low values 1.03 | locus YIL066C, strain RNR3, hits give low values 1.01 | locus YIL073C, strain SPO22, hits give low values 1.06 | locus YIL125W, strain kgd1, hits give low values 1.01 | locus YIR030C, strain dcg1, hits give low values 1.02 | locus YJL092W, strain hpr5, hits give low values 1 | locus YJL095W, strain BCK1 (second series), hits give low values 1 | locus YJL095W, strain BCK1, hits give low values 0.997 and 1.04 | locus YJL115W, strain asf1, hits give low values 1.01 | locus YJL129C, strain trk1, hits give low values 1 | locus YJL134W, strain LCB3, hits give low values 1.01 | locus YJL154C, strain vps35, hits give low values 1.01 | locus YJL164C, strain tpk1, hits give low values 0.999 | locus YJL166W, strain qcr8, hits give low values 1 | locus YJL168C, strain set2, hits give low values 1.01 | locus YJL187C, strain SWE1 (second series), hits give low values 1.01 | locus YJL187C, strain SWE1, hits give low values 1.01 | locus YJR043C, strain POL32, hits give low values 1.01 | locus YJR066W, strain TOR1, hits give low values 0.965 | locus YJR075W, strain HOC1, hits give low values 1.01 | locus YKL009W, strain mrt4, hits give low values 1.02 | locus YKL068W, hits give low values 1 | locus YKL085W, strain MDH1 (second series), hits give low values 1 | locus YKL085W, strain MDH1, hits give low values 1 | locus YKL160W, strain elf1, hits give low values 0.998 | locus YKL190W, strain CNB1, hits give low values 1.01 | locus YKR001C, strain vps1, hits give low values 1.05 | locus YKR026C, strain gcn3, hits give low values 1.01 | locus YKR091W, strain srl3, hits give low values 1 | locus YLL001W, strain dnm1, hits give low values 0.996 | locus YLL026W, hits give low values 0.999 | locus YLL041C, strain sdh2, hits give low values 1.01 | locus YLR027C, strain aat2, hits give low values 1.03 | locus YLR039C, strain RIC1, hits give low values 0.995 | locus YLR058C, strain SHM2, hits give low values 1 | locus YLR102C, strain apc9, hits give low values 1.01 | locus YLR113W, strain HOG1, hits give low values 0.982 | locus YLR221C, strain rsa3, hits give low values 0.999 | locus YLR258W, strain gsy2, hits give low values 0.997 | locus YLR262C, strain YPT6 (second series), hits give low values 0.991 | locus YLR262C, strain YPT6, hits give low values 1.02 | locus YLR268W, strain sec22, hits give low values 1.02 | locus YLR320W, strain mms22, hits give low values 1 | locus YLR330W, strain CHS5, hits give low values 1.01 | locus YLR342W, strain FKS1 (second series), hits give low values 1.02 | locus YLR342W, strain FKS1, hits give low values 1.01 | locus YLR357W, strain rsc2, hits give low values 1.02 | locus YLR370C, strain arc18, hits give low values 1 | locus YLR371W, strain rom2, hits give low values 1.02 | locus YLR384C, strain iki3, hits give low values 0.994 | locus YLR418C, strain cdc73, hits give low values 0.997 | locus YML016C, strain PPZ1, hits give low values 1.01 | locus YML032C, strain rad52, hits give low values 1.02 | locus YML120C, strain ndi1, hits give low values 1.01 | locus YML124C, strain tub3, hits give low values 1 | locus YMR058W, strain fet3, hits give low values 1.01 | locus YMR078C, strain ctf18, hits give low values 1.01 | locus YMR125W, strain sto1, hits give low values 1.01 | locus YMR129W, hits give low values 1 | locus YMR205C, strain PFK2, hits give low values 0.988 | locus YMR223W, strain ubp8, hits give low values 1.01 | locus YMR231W, strain pep5, hits give low values 1 | locus YMR263W, strain SAP30, hits give low values 1.01 | locus YMR307W, strain GAS1, hits give low values 1.03 | locus YNL067W, strain RPL9B, hits give low values 1 | locus YNL071W, strain lat1, hits give low values 1.01 | locus YNL128W, strain TEP1, hits give low values 1.03 | locus YNL153C, strain GIM3, hits give low values 1 | locus YNL183C, strain NPR1, hits give low values 0.987 | locus YNL209W, strain ssb2, hits give low values 1.01 | locus YNL233W, strain BNI4, hits give low values 0.996 | locus YNL248C, strain rpa49, hits give low values 0.958 | locus YNL250W, strain rad50, hits give low values 1 | locus YNL271C, strain bni1, hits give low values 1.01 | locus YNL298W, strain CLA4, hits give low values 1.02 | locus YNL307C, strain MCK1, hits give low values 1.03 | locus YNL322C, strain KRE1 (second series), hits give low values 0.998 | locus YNL322C, strain KRE1, hits give low values 1 | locus YNR049C, strain mso1, hits give low values 1.01 | locus YNR052C, strain pop2, hits give low values 1.01 | locus YOL006C, strain TOP1, hits give low values 1.02 | locus YOL012C, strain htz1 1.37 | locus YOL147C, strain pex11, hits give low values 1.01 | locus YOR001W, strain rrp6, hits give low values 1.02 | locus YOR061W, strain CKA2, hits give low values 1.02 | locus YOR069W, strain VPS5, hits give low values 1.01 | locus YOR070C, strain gyp1, hits give low values 1.02 | locus YOR080W, strain dia2, hits give low values 0.992 | locus YOR083W, strain WHI5, hits give low values 0.988 | locus YOR106W, strain vam3, hits give low values 1.01 | locus YOR136W, strain idh2, hits give low values 1.01 | locus YOR144C, strain elg1, hits give low values 1.02 | locus YOR184W, strain ser1, hits give low values 1.02 | locus YOR231W, strain MKK1, hits give low values 1.02 | locus YOR265W, strain rbl2, hits give low values 1.01 | locus YOR270C, strain vph1, hits give low values 1.02 | locus YOR290C, strain snf2, hits give low values 0.982 | locus YOR316C, strain cot1, hits give low values 1.01 | locus YPL051W, strain arl3, hits give low values 1.04 | locus YPL055C, strain LGE1, hits give low values 1.01 | locus YPL078C, strain atp4, hits give low values 1.01 | locus YPL106C, strain sse1, hits give low values 0.987 | locus YPL240C, strain hsp82, hits give low values 0.997 | locus YPL241C, strain CIN2, hits give low values 1.01 | locus YPL256C, strain CLN2, hits give low values 1.02 | locus YPR119W, strain clb2, hits give low values 1.01 | locus YPR141C, strain kar3, hits give low values 1 | locus YPR163C, strain tif3, hits give low values 1.03 | locus YPR167C, strain met16, hits give low values 1.01 | strain wtn01, hits give low values 1.03
